About 25,000 (6.9%) of roughly 360,000 compounds were called active. About 9% were inconclusive and are not listed. Calls follow the shape of the dose curve; as a rule, active = well fitted inhibition curve with a large enough effect; inconclusive = small, poorly fitted or top-dose-only effect; inactive = flat fitted curve, though single readings scatter. Shown is part of a subset that was picked to be rich in actives. Where a call stands in place of a potency, no number is given.
target: Luciferin 4-monooxygenase (Photinus pyralis) (UniProt P08659); experiment: qHTS profiling assay for firefly luciferase inhibitor/activator using purifed enzyme and Km concentrations of substrates (counterscreen for miR-21 project); settings: purified FLuc, luminescence inhibition; series mostly up to 57.5 µM; also: nearly all actives have a fitted effect of over 55% in size
Method in brief: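 Purified P. pyralis luciferase, 10 nM final, with Km-level 10 uM D-luciferin and 10 uM ATP in 50 mM Tris acetate pH 7.5, 10 mM Mg acetate, 0.01% Tween-20, 0.05% BSA; 6-point qHTS titration about 60 µM downward; luminescence read.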
Potency is read from the fitted curve at half-maximal effect.

Luciferin 4-monooxygenase (Photinus pyralis), sequence (P08659 whole entry, looked up): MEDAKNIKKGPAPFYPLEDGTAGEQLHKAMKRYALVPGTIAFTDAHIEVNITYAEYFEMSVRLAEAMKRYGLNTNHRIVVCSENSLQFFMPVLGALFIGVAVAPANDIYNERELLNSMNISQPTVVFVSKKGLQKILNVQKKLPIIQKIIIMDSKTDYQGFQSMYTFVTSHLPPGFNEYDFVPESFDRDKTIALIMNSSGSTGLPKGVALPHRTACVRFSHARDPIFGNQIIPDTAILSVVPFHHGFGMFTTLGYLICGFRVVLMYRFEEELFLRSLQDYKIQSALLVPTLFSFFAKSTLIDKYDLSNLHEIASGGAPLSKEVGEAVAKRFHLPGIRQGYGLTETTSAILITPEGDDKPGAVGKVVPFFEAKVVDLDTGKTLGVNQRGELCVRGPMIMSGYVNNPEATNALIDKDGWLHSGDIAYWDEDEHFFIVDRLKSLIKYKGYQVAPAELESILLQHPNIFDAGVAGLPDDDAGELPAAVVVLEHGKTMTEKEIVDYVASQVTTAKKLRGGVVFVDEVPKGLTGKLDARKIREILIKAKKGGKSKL

Row | SMILES | Potency
1 | C=CCn1cc(Cl)cc(C(=O)Nc2ccccc2)c1=O | 16.9 µM (active)
2 | CC1CCCCC12NC(=O)N(CC(=O)Nc1ccc(S(=O)(=O)Nc3ncccn3)cc1)C2=O (stereo not given) | inactive
3 | CC(=O)c1sc(N/N=C/c2ccc(C(C)C)cc2)nc1C | 6.01 µM (active)
4 | Nc1c(Cl)cc(-c2csc(N3CCCC3c3nc4cc(Cl)c(Cl)cc4n3CCOCCO)n2)cc1Cl (stereo not given) | inactive
5 | CCC(=O)c1cc2c(cc1NC(=O)c1cccs1)OCCO2 | inactive
6 | CCOc1ccc(N(CC)C(=O)C2CCN(S(=O)(=O)c3cccc4nonc34)CC2)cc1 | inactive
7 | Cc1ccccc1CSc1nc(-c2ccccc2)nc2c1Cc1c(CO)cnc(C)c1O2 | inactive
8 | Cc1cc(C)cc(OC(C)C(=O)Nc2nc3c(s2)CCCC3)c1 (stereo not given) | inactive
9 | Cc1cc(C)cc(OCC(=O)Nc2nc(-c3ccc(F)cc3)ns2)c1 | inactive
10 | Cc1cc(C)c2c(=O)[nH]c(SCC(=O)Nc3ccc(Br)cc3)nc2n1 | inactive
11 | COc1ccc(/C=N/NC(=O)c2ccc(Cl)cc2)cc1COC(C)=O | inactive
12 | CCOc1ccc(C2NC(=S)NC3=C2CCc2ccccc23)cc1 (stereo not given) | 21.3 µM (active)
13 | O=C(Nc1sc2c(c1-c1nc3ccccc3[nH]1)CCCC2)C1CC1 | inactive
14 | CCOc1ccc2oc(=O)cc(CN3CCN(C(=O)c4ccc(F)cc4)CC3)c2c1 | inactive
15 | COc1ccc(-c2csc(Cc3nc(O)cs3)n2)cc1 | 2.69 µM (active)
16 | Cc1ccc(C(=O)NC2CCN(C(=O)Nc3ccc(F)cc3)CC2)cc1 | inactive
17 | CCc1cc2c(=O)c(-c3ccon3)c(N)oc2cc1OC | 2.39 µM (active)
18 | Cc1[nH]n(-c2ccccc2)c(=O)c1N=Nc1ccccc1C(=O)N1CCCCC1 | inactive
19 | COc1ccccc1C(CNC(=O)c1cccc(S(=O)(=O)Nc2ccc(F)cc2)c1)N(C)C (stereo not given) | inactive
20 | CCOc1ccc(N2CC(C)Cn3c2nc2c3c(=O)n(Cc3c(F)cccc3Cl)c(=O)n2C)cc1 (stereo not given) | inactive
21 | Cc1ccc(-c2csc(NC(=O)c3cccs3)n2)cc1 | 10.7 µM (active)
22 | CCc1ccccc1NC(=O)c1ccc2nc(CCc3ccccc3)oc2c1 | inactive
23 | O=C(Nc1ccccc1-c1nc2ccccc2[nH]c1=O)c1cccs1 | inactive
24 | O=C(NCc1ccccn1)C1CCN(S(=O)(=O)c2ccc(Br)cc2)CC1 | inactive
25 | CC1CCc2c(sc3c2C2=NS(=O)(=O)CCN2C=N3)C1 (stereo not given) | inactive

Row | SMILES | Potency
26 | O=C(Nc1ccc(Br)c2cccnc12)c1ccc(Cn2cc([N+](=O)[O-])cn2)o1 | inactive
27 | CC(=O)n1c(C=Nc2ccccc2)c(O)c2ccccc21 | 16.9 µM (active)
28 | O=C(COC(=O)c1ncc(Cl)c(Cl)c1Cl)NCc1ccccc1 | inactive
29 | Cc1ccc(Cn2c(C)c3cnn(CC(=O)NCc4ccccc4)c(=O)c3c2C)cc1 | inactive
30 | CS(=O)(=O)c1ccc2c(c1)SC1=NC(=O)/C(=C/c3ccco3)C(=N)N12 | 10.7 µM (active)
31 | CCOc1ccc(-c2nnn(CC(=O)N3CCN(c4ccc(F)cc4)CC3)n2)cc1OCC | inactive
32 | Cc1cc(NS(=O)(=O)c2ccc(NC(=O)c3ccccc3C)cc2)nc(C)n1 | inactive
33 | O=C(CSc1ccccc1)Nc1nnc(/C=C/c2ccccc2)s1 | inactive
34 | Cc1nc(C)c(-c2csc(NCCc3ccccc3)n2)s1 | 16.9 µM (active)
35 | CCCCCn1c(=O)[nH]c2cc(C(=O)Nc3ccc(F)cc3)ccc2c1=O | inactive
36 | COc1ccc(-c2[nH]nc(-c3ccccc3)c2-c2nc3ccccc3[nH]2)cc1 | inactive
37 | COc1ccc(-c2c(C)c3ccc(O)c(CN4CCN(C)CC4)c3oc2=O)cc1OC | inactive
38 | Cc1ccccc1CNC(=O)C1CCCN(S(=O)(=O)N(C)c2ccc(F)cc2)C1 (stereo not given) | inactive
39 | O=C(NNC1=NCCC1)c1cccc(S(=O)(=O)N2CCCCC2)c1 | inactive
40 | CC(=O)COc1ccc2c(-c3ccccc3)cc(=O)oc2c1 | 16.9 µM (active)
41 | COc1ccc(OC)c(Nc2nc3ccccc3n3cnnc23)c1 | inactive
42 | COc1ccc(C(=O)OC(C)C(=O)NC2CCCC2)cc1S(=O)(=O)N1CCOCC1 (stereo not given) | inactive
43 | O=C(Nc1ccc(N2CCOCC2)c(Cl)c1)c1ccc(S(=O)(=O)N2CCOCC2)cc1 | inactive
44 | O=C(Nc1ccc(OC(F)(F)F)cc1)C1CCCN(S(=O)(=O)c2ccc(Br)s2)C1 (stereo not given) | inactive
45 | Cc1ccc(Cl)cc1NC(=O)CSc1nccn1C | inactive
46 | Cc1ccc(NC(=O)c2cn3c4c(ccc(Cl)c4c2=O)OC(C)C3)cc1C (stereo not given) | inactive
47 | CN(Cc1ccccc1)C(=O)CCS(=O)(=O)c1cc(Br)cc2c1N(C(=O)C1CC1)CC2 | inactive
48 | COc1cccc(NC(=O)c2ccccc2SC)c1 | inactive
49 | COc1ccc(-c2nc(Cn3c(=O)cc(C)c4c(C)nn(-c5ccccc5)c43)c(C)o2)c(OC)c1 | inactive
50 | CCc1ccc(S(=O)(=O)Nc2cc3c(C(=O)OCc4ccccc4)c(C)oc3c3ccccc23)cc1 | inactive

Row | SMILES | Potency
51 | COc1ccc(/C=C/c2noc(-c3ccccc3OC(C)=O)n2)cc1 | 15.1 µM (active)
52 | COc1ccccc1OCCCC(=O)Nc1ccc2c(c1)OCCO2 | inactive
53 | CCOc1ccc(CCNC(=O)CN(c2ccc(C)cc2)S(=O)(=O)N(C)C)cc1OCC | inactive
54 | O=C1CC2(CCN(C(=O)COc3ccc(F)cc3)CC2)Oc2ccccc21 | inactive
55 | O=C(N/N=C/c1ccc([N+](=O)[O-])o1)c1cn(-c2ccccc2)nc1-c1ccc(F)cc1 | inactive
56 | CCCCN1CC(c2nc3ccccc3n2CCCCOc2ccc(C)cc2C)CC1=O (stereo not given) | inactive
57 | Cc1c(NC(=O)C(=O)N/N=C/c2cccs2)c(=O)n(-c2ccccc2)n1C | inactive
58 | Cc1ccccc1OCC(=O)Nc1ccc2c(c1)ncn2C | 21.3 µM (active)
59 | Cc1cccc2c1-c1sc(C(=O)Nc3ccc(F)cc3F)cc1CO2 | inactive
60 | COCCn1cnnc1SCC(=O)Nc1cccc(S(=O)(=O)N2CCCCC2)c1 | inactive
61 | Cc1ccc(SCCSc2ncccn2)cc1 | 1.69 µM (active)
62 | Cc1ccc2cc3cc(C(=O)N4CCCCCC4)oc3nc2c1 | 2.69 µM (active)
63 | CN=C1C=C/C(=N/N=c2\ccn(O)cc2C)C=C1C | 15.1 µM (active)
64 | Cc1[nH]n(-c2ccccc2)c(=O)c1CCOC(=O)c1ccc(C(F)(F)F)cc1 | 21.3 µM (active)
65 | Cc1ccc(S(=O)(=O)N(NC2=NS(=O)(=O)c3ccccc32)C(=O)c2ccccc2)cc1 | inactive
66 | CCCCCN1CC(O)=C(c2nc(-c3ccc(Cl)cc3)cs2)C1=N | inactive
67 | COc1cc(OC)cc(C(=O)OCC(=O)Nc2ccc(F)cc2F)c1 | inactive
68 | CCOc1ccccc1NC(=O)Cc1cccs1 | inactive
69 | Cc1cccc(NC(=O)CSCC(=O)Nc2nnc(C3CC3)s2)c1 | inactive
70 | Cc1ccc(C(=O)N/N=C/c2sc(=O)n(Cc3cccc(C(=O)O)c3)c2Cl)cc1 | 16.9 µM (active)
71 | O=C(Nc1ccon1)c1nc[nH]c1C(=O)NCc1ccccc1 | inactive
72 | CCS(=O)(=O)c1nc(S(=O)(=O)c2ccc(C)cc2)c(NCc2ccc(Cl)cc2)s1 | inactive
73 | CCCCCCCCC(=O)NCCOc1ccccc1 | inactive
74 | S=C(c1ccc(-c2ccccc2)o1)N1CCCCC1 | 2.69 µM (active)
75 | CC(=O)NCCC(=O)Nc1nc(C)c(Cc2ccc3c(c2)OCO3)s1 | inactive

Row | SMILES | Potency
76 | O=C(Nc1nnc(CCc2ccccc2)s1)C1CCCO1 (stereo not given) | inactive
77 | CN(C)C(=O)COC(=O)c1cccc(S(=O)(=O)N2CC3(C)CC2CC(C)(C)C3)c1 (stereo not given) | inactive
78 | Cc1nc2ccccn2c(=O)c1NC(=O)c1cccs1 | inactive
79 | Cc1cc(NC(=O)c2cnn3cccnc23)n(-c2ccccc2)n1 | inactive
80 | COc1ccc(Cl)cc1NC(=O)CSc1nc(=O)[nH]c2c1CCCC2 | inactive
81 | COc1ccc(NC(=O)CSc2nc(NS(=O)(=O)c3ccc(C)cc3)cc(=O)[nH]2)cc1 | inactive
82 | COC(=O)c1ccc(S(=O)(=O)N2CCc3ccccc3C2)cc1 | inactive
83 | CCCn1c2ccccc2c2cnn(CC(=O)N3CCCC(C(=O)OCC)C3)c(=O)c21 (stereo not given) | inactive
84 | COc1ccc(CCCc2nnc(SCc3nc4ccccc4c(=O)[nH]3)n2C)cc1 | inactive
85 | CCOC(=O)c1c(S(=O)(=O)N2CCC(C(=O)NCc3ccccc3OC)CC2)c(C)n(C)c1C | inactive
86 | C#CCOc1ccc(/C=C2/C(=O)NN(c3ccccc3)C2=O)cc1OC | 0.849 µM (active)
87 | Cc1ccc(-c2cnc(NCc3ccc(C(C)C)cc3)n2C)cc1 | inactive
88 | COc1ccc(S(=O)(=O)N2CCSCC2)cc1 | inactive
89 | O=C(CC1C(=O)N(c2ccccc2)C(=O)N1CCc1cccs1)Nc1ccc(F)cc1 (stereo not given) | inactive
90 | COc1ccc(NC(=O)COC(=O)c2n[nH]c3ccccc23)c(OC)c1 | inactive
91 | Cc1cc(NC(=O)C2CCC(CNS(=O)(=O)c3ccc(Br)s3)CC2)ccc1Br (stereo not given) | inactive
92 | Cc1cccc(C)c1NC(=O)CNC(=O)C1CCCC1 | inactive
93 | Cc1cccc(NS(=O)(=O)c2ccc(C)c(C(=O)NCC(c3ccccc3)N(C)C)c2)c1 (stereo not given) | inactive
94 | O=S(=O)(c1ccc(Br)cc1)c1nnn2c1nc(N1CCOCC1)c1sccc12 | inactive
95 | COc1ccccc1CN1CCC(CNC(=O)c2cnn(-c3ccccc3Cl)c2C2CCN(C(=O)OC(C)(C)C)CC2)CC1 | inactive
96 | CC(=O)c1ccc(NC(=O)C(C)N(C)CC(=O)Nc2ccccc2Cl)cc1 (stereo not given) | inactive
97 | Cc1ccc(CCNC(=O)c2nnc(Cc3cccc(F)c3)o2)cc1 | inactive
98 | COc1ccccc1-c1cc2nc(C)c(CCC(=O)O)c(C)n2n1 | 15.1 µM (active)
99 | COc1cc(/C=N/O)ccc1OCc1ccc([N+](=O)[O-])cc1 | 2.69 µM (active)
100 | COc1cc(Nc2nc3ccc(Cl)cc3n3cnnc23)cc(OC)c1OC | inactive

From PubChem BioAssay AID588342 (National Center for Advancing Translational Sciences (NCATS), 2011)
